DRD3 agonist: qHTS of D3 Dopamine Receptor Agonist: qHTS; D3R DiscoveRx beta-arrestin cells, luminescence, 90 min; AID 652048, 2013; max activation, %; 410,000 compounds, 0.58% hits; D(3) dopamine receptor (Homo sapiens), P35462; in the data active = max activation above about 30%; note: 0% is about no effect
Target sequence (P35462 whole entry, looked up): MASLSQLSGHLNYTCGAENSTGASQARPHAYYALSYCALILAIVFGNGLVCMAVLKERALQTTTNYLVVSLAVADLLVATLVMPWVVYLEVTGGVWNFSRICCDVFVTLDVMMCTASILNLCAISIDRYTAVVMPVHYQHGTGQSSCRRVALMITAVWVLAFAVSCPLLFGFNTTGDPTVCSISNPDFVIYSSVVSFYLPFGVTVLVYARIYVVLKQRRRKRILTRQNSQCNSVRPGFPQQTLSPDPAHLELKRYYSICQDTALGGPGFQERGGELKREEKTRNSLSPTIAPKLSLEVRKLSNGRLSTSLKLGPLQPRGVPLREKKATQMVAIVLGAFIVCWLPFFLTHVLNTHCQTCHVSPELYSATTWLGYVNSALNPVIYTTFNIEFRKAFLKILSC
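Cells at 1500/well, incubated overnight, then treated with pinned compounds (dopamine as control) for 90 min at 37 degrees C. DiscoveRx reagent added for 30 - 60 minutes at room temperature; luminescence read.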
DRD3 antagonist: qHTS of D3 Dopamine Receptor Antagonist: qHTS; AID 652054, 2013; D(3) dopamine receptor (Homo sapiens), P35462; D3R cells, DiscoveRx beta-arrestin luminescence, antagonist mode; active compounds read low; 360,000 compounds, 2.5% hits; max response, negative = inhibition, %; in the data active = max response below about -50%; inconclusive = no clear call, values can overlap the other calls; note: % is set by controls: 0 for no effect and ±100 for the full control effect
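Cells plated overnight at 1500 cells/well, then exposed to library compounds with dopamine controls for 90 minutes at 37 degrees C. DiscoveRx reagent added for 30–60 minutes at room temperature; luminescence read, quantitative HTS format.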
HepG2 tox-1: qHTS for Inhibitors of TGF-b: Cytotox Counterscreen. HepG2 CAGA-GFP viability, ATP luminescence, 18 h. Potency, µM (highest dose often 46.1 µM), inactives show at the highest dose activity change, negative = cytotoxicity, usual class: cytotoxic. 410,000 compounds, 0.76% hits. AID 588856, 2011; note: potency is the fitted concentration of half-maximal effect
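HepG2 CAGA-GFP cells (1000/well, DMEM with 1% FBS) received compound, then TGF-beta at 500 pg/mL final, and were incubated 18 hours at 37 degrees C. Viability was read by CellTiter-Glo luminescence. Media-only wells were set as complete cell-killing and DMSO as no toxicity.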
ATXN2 expr inh: Primary qHTS for Inhibitors of ATXN expression; HEK-293 ATXN2-luciferase reporter, luminescence, 24 h; Potency, µM (titrated, usually from 57 µM), for inactives: top-dose activity change, negative = inhibition, most hits filed as inhibitors; 360,000 compounds, 0.72% hits; note: potency is the fitted concentration of half-maximal effect; % is set by controls: 0 for no effect and ±100 for the full control effect; nearly all actives have a fitted effect of over 55% in size
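ATXN2-luciferase reporter cells (luciferase flanked by upstream and downstream ATXN2 gene portions) were treated 24 h at 37 °C with compounds at up to 57 uM. SteadyGlo luminescence gave expression; GF-AFC fluorescence gave viability.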
S2 tox: Viability Counterscreen for Primary qHTS for Inhibitors of ATXN expression | S2 cells (HEK-293 line with an ATXN2-luciferase reporter) viability, CellTiter-Fluor protease fluorescence, 24 h | Potency, µM (doses to about 56.7 µM), hits mostly cytotoxic | 400,000 compounds, 0.49% hits | AID 651635, 2014; note: potency is the fitted concentration of half-maximal effect; nearly all actives have a fitted effect of over 40% in size
TGFb SMAD3 inh: qHTS for Inhibitors of TGF-b; HepG2 CAGA-GFP TGF-b/SMAD3 reporter, GFP fluorescence, 18 h; TGF-beta stimulated, 500 pg/mL final; Potency, µM (doses to about 46.1 µM), for inactives: top-dose activity, negative = inhibition, hits mostly inhibitors; 410,000 compounds, 1.2% hits; note: potency is the fitted concentration of half-maximal effect; % is set by controls: 0 for no effect and ±100 for the full control effect; nearly all actives have a fitted effect of over 65% in size
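Cell-based qHTS in HEPG2 carrying a CAGA-GFP Smad reporter; compounds added before 500 pg/mL final TGF-beta, 18 h incubation at 37 degrees C, GFP fluorescence quantified per cell by imaging cytometry.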
TGFb confirm: qHTS for Inhibitors of TGF-b: Confirmation of Cherry Picks; Potency, µM (series often up to 46.1 µM), inactives show at the highest dose activity, negative = inhibition, most hits filed as inhibitors; shares compounds with TGFb SMAD3 inh; AID 720534, 2013; HepG2 CAGA-GFP TGF-b reporter, GFP fluorescence, 18 h; cells stimulated with TGF-beta, 500 pg/mL; 1,600 compounds, 63% hits; note: potency is the fitted concentration of half-maximal effect; % is set by controls: 0 for no effect and ±100 for the full control effect; nearly all actives have a fitted effect of over 65% in size
HepG2 tox-2: qHTS for Inhibitors of TGF-b: Cytotox Counterscreen for Cherry Picks; shares compounds with TGFb SMAD3 inh; HepG2 CAGA-GFP viability, ATP luminescence, 18 h; cells stimulated with TGF-beta, 500 pg/mL; Potency, µM (titrated, usually from 46.1 µM), without a hit: at the top dose activity, negative = cytotoxicity, actives largely listed as inhibitors; 1,600 compounds, 27% hits; note: potency is the fitted concentration of half-maximal effect; % is set by controls: 0 for no effect and ±100 for the full control effect; nearly all actives have a fitted effect of over 70% in size
TGFb CCL64 inh: qHTS for Inhibitors of TGF-b: CCL64 Cells Orthogonal Assay for Cherry Picks; shares compounds with TGFb SMAD3 inh; CCL64 CAGA-GFP reporter, TGF-b stimulated, GFP fluorescence, 18 h; Potency, µM (highest dose often 46.1 µM), inactives show at the top dose activity, negative = inhibition, usual class: inhibitors; 1,600 compounds, 41% hits; AID 720536, 2013; note: potency is the fitted concentration of half-maximal effect; nearly all actives have a fitted effect of over 65% in size
TGFb COP inh: qHTS for Inhibitors of TGF-b: Hit Validation in HepG2 Cells using COP promoter. shares compounds with TGFb SMAD3 inh. HepG2 COP-GFP TGF-b reporter, GFP fluorescence, 18 h; cells stimulated by added recombinant TGF-beta. Potency, µM (doses to about 46.1 µM), for the others: at the highest dose activity, negative = inhibition, hits mostly inhibitors. 1,600 compounds, 3% hits; note: potency is the fitted concentration of half-maximal effect; nearly all actives have a fitted effect of over 70% in size
An asterisk follows results filed as active. Rows were chosen to be rich in hits. Some 4.7% of all compounds tested hit in one or more screens of this group. Unless noted, calls come from the whole dose curve; as a rule, active = well fitted curve in the direction sought with a large enough effect; inconclusive = small, poorly fitted or top-dose-only effect, or another doubt; inactive = no such curve, though single readings can be large; an effect the other way counts as inactive or inconclusive.

`Cc1cc(C)c2c(c1)cc(C)c1nnc(SCC(=O)Nc3ccc(S(=O)(=O)N4CCCCC4)cc3)n12` gave DRD3 agonist 3, DRD3 antagonist 5, HepG2 tox-1 13%, ATXN2 expr inh 12%, S2 tox inactive, TGFb SMAD3 inh inconclusive, TGFb confirm 18µM*, HepG2 tox-2 -12%, TGFb CCL64 inh -22% and TGFb COP inh 0%.
CC(=O)c1ccc(NC(=O)c2ccc(C)c(S(=O)(=O)N3CCOCC3)c2)cc1 was read as DRD3 agonist -26, DRD3 antagonist 11, HepG2 tox-1 -10%, ATXN2 expr inh 6%, S2 tox inactive and TGFb SMAD3 inh -6%.
`CCCCCOC(=O)c1[nH]c2c(c1C)C(=O)CC(c1ccco1)C2` (centres undefined) gave DRD3 agonist -6, DRD3 antagonist inconclusive, HepG2 tox-1 -6%, ATXN2 expr inh -28%, S2 tox inconclusive, TGFb SMAD3 inh 0.79µM*, TGFb confirm 1.2µM*, HepG2 tox-2 -2%, TGFb CCL64 inh 0.23µM* and TGFb COP inh -13%.
Screening Cc1cccc(CCN2C(Nc3ccccc3)=NC[C@@H]2CC(C)C)c1 returned DRD3 agonist -25, DRD3 antagonist -18, HepG2 tox-1 1%, ATXN2 expr inh inconclusive, S2 tox inconclusive, TGFb SMAD3 inh 6.3µM*, TGFb confirm 5.2µM*, HepG2 tox-2 inconclusive, TGFb CCL64 inh inconclusive and TGFb COP inh 87%.
Screening O=[N+]([O-])c1ccc(/C=C/c2cc(Cl)nc3ccccc23)cc1 returned HepG2 tox-1 -19% and TGFb SMAD3 inh -7%.
Screening Nc1cccc2c1C(=O)N(C1CCC(=O)NC1=O)C2=O (centres undefined) returned ATXN2 expr inh 5%.
CC(C)C[C@H]1CNC(=S)N1C[C@H]1CCCN1C[C@H](CC(C)C)N1C[C@H](Cc2ccc(O)cc2)N(CC2CCCCCC2)C1=S was read as DRD3 agonist 11, DRD3 antagonist 0, HepG2 tox-1 11µM*, ATXN2 expr inh inconclusive, S2 tox 22µM*, TGFb SMAD3 inh 6.3µM*, TGFb confirm inconclusive, HepG2 tox-2 inconclusive, TGFb CCL64 inh inconclusive and TGFb COP inh 91%.

Screening data from PubChem BioAssay.
